RMI FANCM FP – RMI-FANCM interaction inhibition | FP signal (polarization) at 33 µM | 70,000 compounds, 0.58% hits | AID 1159607 | Fluorescence polarization, RMI core complex with F-MM2 peptide; stronger effect = lower value; in the data active = FP signal below about 40
The depositor's hits bear a star. This excerpt belongs to a sample that is enriched for hits.

SMILES	RMI FANCM FP
O=[N+]([O-])c1cc(C(F)(F)F)ccc1N/N=C1/CCSc2ccc(F)cc21	50
O=C(Cn1cnc2c(-c3ccccc3)csc2c1=O)Nc1ccc(Oc2ccccc2)cc1	129
O=S(=O)(NCCOc1ccc2c(c1)OCO2)c1ccc(C(F)(F)F)cc1	62
Cc1cc(C)cc(NC(=O)C(=O)NCCN2CCN(c3ccc(F)cc3)CC2)c1	64
COc1ccc(Cn2cnc3c4ccccc4n(CC(=O)NCc4ccccc4)c3c2=O)cc1	101
CC(=O)C1=CN(c2ccccc2)C=C(C(C)=O)C1c1ccccc1	19*
O=C(Nc1csc(-c2ccc(Oc3ccc(-c4nc(NC(=O)c5ccc(S(=O)(=O)N6CCOCC6)cc5)cs4)cc3)cc2)n1)c1ccc(S(=O)(=O)N2CCOCC2)cc1	9*
O=C(Cn1nc(C2CC2)c2cnn(-c3ccccc3)c2c1=O)Nc1ccc2c(c1)OCO2	71
S=C(NNc1nnnn1-c1ccccc1)Nc1ccccc1	63
Cc1[nH]c2ccccc2c1C(c1ccc(OC(F)F)cc1)c1c(C)[nH]c2ccccc12	36
CCC(=O)Nc1ccc(C(=O)NCCNS(=O)(=O)c2ccc(C)cc2OC)cc1	62
COc1ccc(Cl)cc1NC(=O)CSc1ccc(-c2ccc(Br)cc2)nn1	56
COc1ccc(Cl)c2sc(N(CCN(C)C)C(=O)c3cc(C)no3)nc12	80
O=C(/C=C\c1ccco1)/C=C/c1ccc(-c2ccc(Cl)c(Cl)c2)o1	-11*
CCOC(=O)c1cc(-c2ccc(N)cc2)oc1C	56
CCOC(=O)N1CCc2c(sc(NC(=O)CCSc3ccc(Cl)cc3)c2C(N)=O)C1	58
O=C(CSc1ccc(NC(=O)c2cccc(F)c2)nn1)Nc1ccc2c(c1)OCCO2	66

High-throughput results (PubChem BioAssay)
